Data published in PubChem BioAssay AID624139 (Broad Institute, 2012).
Hit rate of the full screen: of about 17,000 compounds, about 220 (1.3%) were called active.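 The calls were made as follows: active = spot fluorescence over background significantly raised, with a chance value under 7% in all four replicate spots of the compound; inactive = the rest.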 Many of the other results were omitted from the sample, so actives are more common in it than they were.

target: Nuclear factor NF-kappa-B p105 subunit (Homo sapiens) (UniProt P19838); assay: binders of NF-kB p50 subunit, primary screen, biochemical, small molecule microarray, anti-His fluorescence (AID 624139); conditions: anti-His fluorescence binding;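 also: probe protein is his-tagged human p50 processed subunit at 1 µg/ml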
Sequence (P19838 1-433 limits assumed): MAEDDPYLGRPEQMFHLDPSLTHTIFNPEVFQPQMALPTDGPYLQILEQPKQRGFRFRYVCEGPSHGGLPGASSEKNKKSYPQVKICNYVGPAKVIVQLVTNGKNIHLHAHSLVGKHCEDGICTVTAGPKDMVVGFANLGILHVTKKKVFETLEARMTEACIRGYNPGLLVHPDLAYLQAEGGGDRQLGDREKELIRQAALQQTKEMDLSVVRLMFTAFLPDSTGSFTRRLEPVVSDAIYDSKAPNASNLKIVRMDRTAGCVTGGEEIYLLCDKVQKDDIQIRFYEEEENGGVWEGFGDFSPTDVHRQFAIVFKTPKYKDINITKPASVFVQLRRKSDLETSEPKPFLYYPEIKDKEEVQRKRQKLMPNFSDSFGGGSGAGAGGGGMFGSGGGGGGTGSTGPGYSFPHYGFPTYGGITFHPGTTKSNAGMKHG

outcome, inactive:
CCC1(C)C(=O)C=C2C(=COC(C)=C2C)C1O (stereo not drawn), O=C(CS(=O)(=O)c1ccccc1)Nc1ccc2c(c1)OCCO2, COCCOC(=O)N1C(=O)[C@@]2(c3cc(C#CCC(C(=O)OC)C(=O)OC)ccc31)[C@H](c1ccc(OCCO)cc1)N1[C@H](c3ccccc3)[C@H](c3ccccc3)OC(=O)[C@H]1[C@@H]2C(=O)NC[C@H](O)c1ccccc1, COc1ccc(C#Cc2ccc3c(c2)[C@]2(C(=O)N3)[C@H](C(=O)N3CCCCCCC3)[C@H]3C(=O)O[C@H](c4ccccc4)[C@H](c4ccccc4)N3[C@@H]2c2ccc(O)cc2)cc1, Cc1nnc(SCc2ccc(C(=O)c3ccc(Cl)cc3)o2)n1-c1ccccc1, COCCCNC(=O)[C@@]1(C)c2ccccc2C(=O)N(Cc2ccc(OC(F)(F)F)cc2)[C@H]1c1ccc(CO)cc1, C[C@@H]1CCCCO[C@H](CN(C)C(=O)CCCN(C)C)[C@H](C)CN([C@@H](C)CO)C(=O)c2cc(NS(=O)(=O)c3ccccc3)ccc2O1, C[C@H](CO)N1C[C@H](C)[C@H](CN(C)S(=O)(=O)c2cn(C)cn2)OCCCC[C@H](C)Oc2ccc(N(C)C)cc2C1=O, CC(C)NC(=O)N(C)C[C@H]1Oc2ccc(NS(=O)(=O)c3cn(C)cn3)cc2CC(=O)N([C@@H](C)CO)C[C@H]1C, CCOC(=O)Cc1csc(NC(=O)c2sc3cccc(F)c3c2Cl)n1, CNC[C@@H]1Oc2c(NS(C)(=O)=O)cccc2C(=O)N([C@@H](C)CO)C[C@H]1C, C[C@@H]1CCCCO[C@@H](CN(C)Cc2ccncc2)[C@H](C)CN([C@H](C)CO)C(=O)c2cc(N(C)C)ccc2O1, CCOC(=O)c1sc(NC(=S)Nc2ccc3c(c2)OCCO3)c(C(=O)OCC)c1C, O=C(C1=C[C@H](c2coc3ccccc3c2=O)C[C@H](OCc2ccc(CO)cc2)O1)N1CCOCC1, C[C@@H]1CCCCO[C@H](CN(C)C(=O)CCCN(C)C)[C@@H](C)CN([C@@H](C)CO)C(=O)c2cc(NC(=O)c3ccncc3)ccc2O1, C[C@@H]1CN([C@H](C)CO)C(=O)c2cc(NC(=O)Nc3ccc4c(c3)OCO4)ccc2O[C@@H]1CN(C)C(=O)Nc1ccc(F)cc1, COc1ccc(CN(C)C[C@H]2Oc3ccc(NC(=O)Cc4ccccc4)cc3CC(=O)N([C@@H](C)CO)C[C@@H]2C)cc1, CO[C@H]1O[C@H](CO)[C@@H](OC(=O)Nc2ccccc2)[C@H](OC(=O)Nc2ccc3c(c2)OCO3)[C@H]1OC(=O)Nc1ccc2c(c1)OCO2, Cc1noc(C)c1NC(=O)N(C)C[C@@H]1OCCCC[C@H](C)Oc2ccc(NC(=O)CCC(F)(F)F)cc2C(=O)N([C@@H](C)CO)C[C@@H]1C, C[C@@H]1CN([C@@H](C)CO)C(=O)c2cc(NS(=O)(=O)c3cn(C)cn3)ccc2O[C@@H]1CN(C)C(=O)NC1CCCCC1, C[C@@H]1CN([C@H](C)CO)C(=O)Cc2cc(NC(=O)Cc3cn(C)c4ccccc34)ccc2O[C@@H]1CN(C)Cc1ccc(C(F)(F)F)cc1, C[C@H](CO)N1C[C@H](C)[C@H](CN(C)Cc2ccc(C(F)(F)F)cc2)Oc2ccc(NS(C)(=O)=O)cc2C1=O, C[C@@H]1CN([C@@H](C)CO)C(=O)c2cc(NC(=O)C3CCCCC3)ccc2O[C@@H](C)CCCCO[C@@H]1CN(C)C(=O)Nc1ccccc1, Cc1noc(C)c1NC(=O)Nc1ccc2c(c1)CC(=O)N([C@H](C)CO)C[C@H](C)[C@H](CN(C)C(=O)NC(C)C)O2, Cc1noc(C)c1S(=O)(=O)N(C)C[C@H]1Oc2ccc(NC(=O)Nc3cccc4ccccc34)cc2CC(=O)N([C@@H](C)CO)C[C@H]1C, C[C@H]1CCCCO[C@@H](CN(C)C(=O)Nc2ccccc2)[C@@H](C)CN([C@@H](C)CO)C(=O)c2cc(NC(=O)CCC(F)(F)F)ccc2O1, C[C@H](CO)N1C[C@H](C)[C@H](CN(C)C(=O)Nc2ccccc2C(F)(F)F)OCc2cn(nn2)CCCC1=O, CNC[C@H]1Oc2ccc(NC(=O)Nc3ccc(F)cc3)cc2C(=O)N([C@@H](C)CO)C[C@@H]1C, CC1OC(Oc2cc(O)c3c(=O)c(OC4OCC(O)C(O)C4O)c(-c4ccc(O)cc4)oc3c2)C(O)C(O)C1O (stereo not drawn), Cc1cccc(NC(=O)CN2C(=O)CNC2=O)c1, Cc1ccc(C)c(NC(=O)CCC(=O)O)c1, C[C@@H]1CN([C@@H](C)CO)C(=O)Cc2cc(NC(=O)Cc3ccccc3)ccc2O[C@H]1CN(C)Cc1ccc(C(=O)O)cc1, Cc1noc(C)c1S(=O)(=O)N(C)C[C@H]1OCCCC[C@@H](C)Oc2ccc(NC(=O)CCCN(C)C)cc2C(=O)N([C@H](C)CO)C[C@@H]1C, C[C@@H]1CCCCO[C@@H](CN(C)Cc2ccc(Cl)c(Cl)c2)[C@@H](C)CN([C@@H](C)CO)C(=O)c2cc(NS(C)(=O)=O)ccc2O1, Cc1ccc(N(C(=O)COc2ccccc2[N+](=O)[O-])C2C=CS(=O)(=O)C2)cc1 (stereo not drawn)

outcome, active:
C[C@@H]1CCCCO[C@H](CN(C)C(=O)C2CCCCC2)[C@@H](C)CN([C@@H](C)CO)C(=O)c2cc(NC(=O)Nc3ccccc3)ccc2O1, O=c1c2ccccc2[nH]c(=S)n1CCN1CCC(=C(c2ccc(F)cc2)c2ccc(F)cc2)CC1, Cc1cc(C)cc(Oc2c(C(F)(F)F)oc3cc(OCC(=O)O)ccc3c2=O)c1
